The first test is described as follows: qHTS profiling of the MIPE4 collection as inhibitors of Plasmodium falciparum (DD2) proliferation (AID 743345). The note with it: P. falciparum Dd2 in erythrocytes, SYBR Green DNA, 72 h; at 28.5 µM (top of the series) unless noted. The essentials:
(§1)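 Erythrocytes infected with P. falciparum (0.3% parasitemia, 2.5% hematocrit) incubated with compounds 72 h at 37 C, 5% CO2. Lysis with saponin/Triton buffer containing SYBR Green I, overnight at room temperature in the dark; DNA fluorescence (485/535 nm) normalised to 0.29 uM artemisinin and DMSO.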
A general note: Quantitative high-throughput screening tests each substance at several concentrations.
As to `CCCCc1ccc(NS(=O)(=O)c2ccc(C)c(C(=O)N3CCN(c4cccc(C)c4C)CC3)c2)cc1`, the parasite growth remaining, % of DMSO control (lower = more inhibition) amounted to 99.3%.

As for `CC[C@]1(O)C[C@H]2CN(CCC3=c4ccccc4=N[C]3[C@@](C(=O)OC)(c3cc4c(cc3OC)N(C)[C@H]3[C@@](O)(C(N)=O)[C@H](O)[C@]5(CC)C=CCN6CC[C@]43[C@@H]65)C2)C1`, the parasite growth remaining, % of DMSO control (lower = more inhibition) came out at 14.1%.

`O=C(Nc1ccc(OC(F)(F)F)cc1)c1sccc1NCc1ccnc2ccccc12`: the parasite growth remaining, % of DMSO control (lower = more inhibition) was determined as 85.7%.

In the case of `O=C1CN2Cc3c(ccc(Cl)c3Cl)N=C2N1`, the parasite growth remaining, % of DMSO control (lower = more inhibition) turned out to be 91.6%.

`Cc1c(C(=O)Nc2ccc(N3C[C@@H](C)O[C@@H](C)C3)nc2)cccc1-c1ccc(OC(F)(F)F)cc1`: the parasite growth remaining, % of DMSO control (lower = more inhibition) came out at 72.7%.

Turning to `CC(C)C[C@@H](C(=O)N[C@H](C(=O)OC1CCCC1)c1ccccc1)[C@H](O)C(=O)NO`, the parasite growth remaining, % of DMSO control (lower = more inhibition) came out at 21.7%.

`NCC1CCC(C(=O)O)CC1` (stereo unspecified): the parasite growth remaining, % of DMSO control (lower = more inhibition) was determined as 105%.

In the case of `CN(C)CCN(C)C(=O)c1ccc(NC(=O)Nc2ccc(-c3nc(N4CCOCC4)c4ccn(CC(F)(F)F)c4n3)cc2)cc1`, the parasite growth remaining, % of DMSO control (lower = more inhibition) worked out at 8.31%.

For the molecule `CC(=O)OCC(=O)[C@@]1(O)CC[C@H]2[C@@H]3CCC4=CC(=O)C=C[C@]4(C)[C@@H]3[C@@H](O)C[C@@]21C`, the parasite growth remaining, % of DMSO control (lower = more inhibition) was 102%.

Take `CCOC(=O)c1c(CSc2ccccc2)n(C)c2cc(Br)c(O)c(CN(C)C)c12`: the parasite growth remaining, % of DMSO control (lower = more inhibition) is 10.6%.

On to `CCc1cc(-c2n[nH]c(C)c2-c2ccc3c(c2)OCCO3)c(O)cc1O`, for which the parasite growth remaining, % of DMSO control (lower = more inhibition) was determined as 57.9%.

Consider `CC(=O)NCCC(=O)N[C@@H](CCC(N)=O)C(=O)N[C@@H](CO)C(=O)N[C@@H](CCC(N)=O)C(=O)N[C@@H](CCC(N)=O)C(=O)N[C@H](C(=O)N[C@@H](Cc1ccccc1)C(=O)N[C@]1(C)CCCCCCC=CCCC[C@@](C)(C(=O)N[C@@H](CCC(N)=O)C(=O)N[C@@H](CC(N)=O)C(N)=O)NC(=O)[C@H](CC(C)C)NC(=O)[C@H](CC(C)C)NC(=O)[C@@H](CCCNC(=N)N)NC(=O)[C@H](Cc2c[nH]c3ccccc23)NC(=O)[C@H](CC(C)C)NC(=O)[C@H](CC(N)=O)NC1=O)[C@H](C)O`, for which the parasite growth remaining, % of DMSO control (lower = more inhibition) was found to be 41.2%.

Take `COc1ccc(Cn2ccc3ccc(C(=O)NO)cc32)cc1`: the parasite growth remaining, % of DMSO control (lower = more inhibition) came out at 13.4%.

For `O=C(O)CCC=CCC[C@@H]1[C@H](N2CCCCC2)[C@@H](O)C[C@@H]1OCc1ccc(-c2ccccc2)cc1`, the parasite growth remaining, % of DMSO control (lower = more inhibition) amounted to 92.8%.

As to `O=C(Nc1ncc(SCCN2CCCC2)s1)[C@]1(c2ccc(S(=O)(=O)C3CC3)cc2)C[C@@H]1C1CCCCC1`, the parasite growth remaining, % of DMSO control (lower = more inhibition) was determined as 7.78%.

Consider `CCOC(=O)[C@@H](N)CCC(=O)N[C@@H](CSCc1ccccc1)C(=O)N[C@@H](C(=O)OCC)c1ccccc1`, for which the parasite growth remaining, % of DMSO control (lower = more inhibition) is 86.5%.

Turning to `N#CC(=C1Nc2ccccc2S1)c1ccnc(OCc2ccc(CN3CCOCC3)cc2)n1`, the parasite growth remaining, % of DMSO control (lower = more inhibition) was found to be 57.9%.

As for `C[C@]12CCC3=C4CCC(=O)C=C4CC[C@@H]3[C@H]1CC[C@@]2(O)CC#N`, the parasite growth remaining, % of DMSO control (lower = more inhibition) came out at 97.5%.

For `Cc1ccc(S(=O)(=O)Nc2nc3ccccc3nc2Nc2ccc3nsnc3c2)cc1`, the parasite growth remaining, % of DMSO control (lower = more inhibition) is 88% [at 9.64 µM].

As to `O=c1[nH]nc(OCCCc2ccc(Cl)cc2)c(NCc2cccnc2)c1Br`, the parasite growth remaining, % of DMSO control (lower = more inhibition) came out at 6.08%.

As to `COc1cc2c(cc1Cc1cccc(Cl)c1F)c(=O)c(C(=O)O)cn2[C@H](CO)C(C)C`, the parasite growth remaining, % of DMSO control (lower = more inhibition) was found to be 19%.

Consider `C=C1[C@H](n2cnc3c(=O)[nH]c(N)nc32)C[C@H](O)[C@H]1CO`, for which the parasite growth remaining, % of DMSO control (lower = more inhibition) came out at 88%.

Regarding `CC(O)=C(C#N)C(=O)Nc1ccc(C(F)(F)F)cc1`, the parasite growth remaining, % of DMSO control (lower = more inhibition) amounted to 89.7%.

Turning to `CCC(=O)NCC[C@@H]1CCc2ccc3c(c21)CCO3`, the parasite growth remaining, % of DMSO control (lower = more inhibition) stood at 89.9%.

With `O[C@@H](COc1cccc2ncccc12)CN1CCN(C2c3ccccc3[C@@H]3[C@H](c4ccccc42)C3(F)F)CC1` (stereo partly specified), the parasite growth remaining, % of DMSO control (lower = more inhibition) worked out at 65.6%.

On to `Cc1csc(-c2nnc(Nc3ccc(Oc4ncccc4-c4ccnc(N)n4)cc3)c3ccccc23)c1`, for which the parasite growth remaining, % of DMSO control (lower = more inhibition) came out at 81.1%.

The nature of the next test: qHTS profiling of the MIPE4 collection as inhibitors of Plasmodium falciparum (DD2) proliferation (Rep 2) (AID 743346). Particulars: P. falciparum Dd2 in erythrocytes, SYBR Green DNA, 72 h; at 28.5 µM (top of the series) unless noted. The procedure, abridged:
as §1
Regarding `CCCCc1ccc(NS(=O)(=O)c2ccc(C)c(C(=O)N3CCN(c4cccc(C)c4C)CC3)c2)cc1`, the parasite growth, % of control (lower = inhibition) came to 59.2%.

As to `Cc1cccc2c1CC[C@H](CN1CCC(c3c(Cl)cccc3Cl)CC1)C[C@@H]2O`, the parasite growth, % of control (lower = inhibition) is 25%.

As for `CC[C@]1(O)C[C@H]2CN(CCC3=c4ccccc4=N[C]3[C@@](C(=O)OC)(c3cc4c(cc3OC)N(C)[C@H]3[C@@](O)(C(N)=O)[C@H](O)[C@]5(CC)C=CCN6CC[C@]43[C@@H]65)C2)C1`, the parasite growth, % of control (lower = inhibition) was 35%.

As to `O=c1[nH]c(=O)n([C@H]2C[C@@H](O)[C@@H](CO)O2)cc1I`, the parasite growth, % of control (lower = inhibition) is 77.7%.

Turning to `Cc1nc(NC(=O)N2CCC[C@@H]2C(N)=O)sc1-c1csc(C(C)(C)C)n1`, the parasite growth, % of control (lower = inhibition) turned out to be 28.5%.

Consider `O=C(Nc1ccc(OC(F)(F)F)cc1)c1sccc1NCc1ccnc2ccccc12`, for which the parasite growth, % of control (lower = inhibition) came to 82.6%.

Consider `O=C1CN2Cc3c(ccc(Cl)c3Cl)N=C2N1`, for which the parasite growth, % of control (lower = inhibition) turned out to be 85.1%.

On to `CC(C)C[C@@H](C(=O)N[C@H](C(=O)OC1CCCC1)c1ccccc1)[C@H](O)C(=O)NO`, for which the parasite growth, % of control (lower = inhibition) amounted to 29%.

On to `NCC1CCC(C(=O)O)CC1` (stereo unspecified), for which the parasite growth, % of control (lower = inhibition) was 104%.

`CN(C)CCN(C)C(=O)c1ccc(NC(=O)Nc2ccc(-c3nc(N4CCOCC4)c4ccn(CC(F)(F)F)c4n3)cc2)cc1`: the parasite growth, % of control (lower = inhibition) turned out to be 20.5%.

For the molecule `CC(=O)OCC(=O)[C@@]1(O)CC[C@H]2[C@@H]3CCC4=CC(=O)C=C[C@]4(C)[C@@H]3[C@@H](O)C[C@@]21C`, the parasite growth, % of control (lower = inhibition) stood at 81.3%.

In the case of `CCOC(=O)c1c(CSc2ccccc2)n(C)c2cc(Br)c(O)c(CN(C)C)c12`, the parasite growth, % of control (lower = inhibition) worked out at 12.1%.

With `CCc1cc(-c2n[nH]c(C)c2-c2ccc3c(c2)OCCO3)c(O)cc1O`, the parasite growth, % of control (lower = inhibition) was 31.5%.

Turning to `CC(=O)NCCC(=O)N[C@@H](CCC(N)=O)C(=O)N[C@@H](CO)C(=O)N[C@@H](CCC(N)=O)C(=O)N[C@@H](CCC(N)=O)C(=O)N[C@H](C(=O)N[C@@H](Cc1ccccc1)C(=O)N[C@]1(C)CCCCCCC=CCCC[C@@](C)(C(=O)N[C@@H](CCC(N)=O)C(=O)N[C@@H](CC(N)=O)C(N)=O)NC(=O)[C@H](CC(C)C)NC(=O)[C@H](CC(C)C)NC(=O)[C@@H](CCCNC(=N)N)NC(=O)[C@H](Cc2c[nH]c3ccccc23)NC(=O)[C@H](CC(C)C)NC(=O)[C@H](CC(N)=O)NC1=O)[C@H](C)O`, the parasite growth, % of control (lower = inhibition) is 28.5%.

Turning to `CC[C@H]1OC(=O)[C@H](C)[C@@H](O[C@H]2C[C@@](C)(OC)[C@@H](O)[C@H](C)O2)[C@H](C)[C@@H](O[C@@H]2O[C@H](C)C[C@H](N(C)C)[C@H]2O)[C@](C)(O)C[C@H](C)C(=NOCOCCOC)[C@H](C)[C@@H](O)[C@]1(C)O`, the parasite growth, % of control (lower = inhibition) turned out to be 47.3%.

Take `COc1ccc(Cn2ccc3ccc(C(=O)NO)cc32)cc1`: the parasite growth, % of control (lower = inhibition) turned out to be 8.17%.

Turning to `O=C(O)CCC=CCC[C@@H]1[C@H](N2CCCCC2)[C@@H](O)C[C@@H]1OCc1ccc(-c2ccccc2)cc1`, the parasite growth, % of control (lower = inhibition) turned out to be 62.3%.

`O=C(CO)N1CCC(c2[nH]nc(-c3ccc(Cl)cc3)c2-c2ccncn2)CC1`: the parasite growth, % of control (lower = inhibition) was determined as 53.8%.

For the molecule `O=C(Nc1ncc(SCCN2CCCC2)s1)[C@]1(c2ccc(S(=O)(=O)C3CC3)cc2)C[C@@H]1C1CCCCC1`, the parasite growth, % of control (lower = inhibition) came to 20.2%.

Consider `CCOC(=O)[C@@H](N)CCC(=O)N[C@@H](CSCc1ccccc1)C(=O)N[C@@H](C(=O)OCC)c1ccccc1`, for which the parasite growth, % of control (lower = inhibition) turned out to be 163%.

On to `C[C@]12CCC3=C4CCC(=O)C=C4CC[C@@H]3[C@H]1CC[C@@]2(O)CC#N`, for which the parasite growth, % of control (lower = inhibition) was 71%.

In the case of `CC1=C(CC(=O)O)c2cc(F)ccc2C1=Cc1ccc(S(C)=O)cc1` (stereo unspecified), the parasite growth, % of control (lower = inhibition) is 64.2%.

Take `O=c1[nH]nc(OCCCc2ccc(Cl)cc2)c(NCc2cccnc2)c1Br`: the parasite growth, % of control (lower = inhibition) came out at 30.4%.

For the molecule `COc1cc2c(cc1Cc1cccc(Cl)c1F)c(=O)c(C(=O)O)cn2[C@H](CO)C(C)C`, the parasite growth, % of control (lower = inhibition) was determined as 16.6%.

With `CC(C)C[C@@H](N)[C@H](O)C(=O)N[C@H](C(=O)N[C@H](C(=O)N[C@@H](CC(=O)O)C(=O)O)C(C)C)C(C)C`, the parasite growth, % of control (lower = inhibition) stood at 127%.

As for `C=C1[C@H](n2cnc3c(=O)[nH]c(N)nc32)C[C@H](O)[C@H]1CO`, the parasite growth, % of control (lower = inhibition) stood at 34.7%.

Turning to `C[C@@H](O[C@H]1OCCN(Cc2n[nH]c(=O)[nH]2)[C@@H]1c1ccc(F)cc1)c1cc(C(F)(F)F)cc(C(F)(F)F)c1`, the parasite growth, % of control (lower = inhibition) stood at 66.5%.

As for `CC(O)=C(C#N)C(=O)Nc1ccc(C(F)(F)F)cc1`, the parasite growth, % of control (lower = inhibition) worked out at 63.9%.

`CCC(=O)NCC[C@@H]1CCc2ccc3c(c21)CCO3`: the parasite growth, % of control (lower = inhibition) came to 71.2%.

`Cc1csc(-c2nnc(Nc3ccc(Oc4ncccc4-c4ccnc(N)n4)cc3)c3ccccc23)c1`: the parasite growth, % of control (lower = inhibition) was found to be 47.8%.

Source of the values: PubChem BioAssay (NCATS).
